# From article PMC7862700, “An all-to-all approach to the identification of sequence-specific readers for epigenetic DNA modifications on cytosine”
# Columns and labels:
# Test in all cases: DAPPL (digital affinity profiling via proximity ligation, sequencing); 10 mM Tris-HCl pH 7.5, 50 mM NaCl, 1 mM DTT, 4% glycerol, room temperature, 30 min; GST-TFs on glutathione beads, 16-mer random dsDNA library, 0.1% formaldehyde crosslink after washing; high values mean tight binding
# Details in all cases: protein: recombinant; tags: N-terminal GST; dsDNA, one strand shown
# FLI1 = molecular target: T1, FLI1 (Homo sapiens, UniProt Q01543 1-452)
# T1 sequence: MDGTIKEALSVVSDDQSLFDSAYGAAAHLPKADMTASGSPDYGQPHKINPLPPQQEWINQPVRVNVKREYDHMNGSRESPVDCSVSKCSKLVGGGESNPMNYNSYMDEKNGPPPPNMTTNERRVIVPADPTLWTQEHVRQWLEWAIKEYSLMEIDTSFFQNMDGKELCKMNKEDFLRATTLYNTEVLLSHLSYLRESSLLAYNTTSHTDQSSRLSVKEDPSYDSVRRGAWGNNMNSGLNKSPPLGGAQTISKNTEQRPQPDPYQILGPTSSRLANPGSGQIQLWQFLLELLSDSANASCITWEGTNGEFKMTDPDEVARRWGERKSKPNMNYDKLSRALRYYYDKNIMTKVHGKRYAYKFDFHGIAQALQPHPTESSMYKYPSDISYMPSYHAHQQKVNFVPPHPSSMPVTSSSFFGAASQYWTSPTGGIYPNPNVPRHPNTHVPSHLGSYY
# Summary of the method: (§1)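 After expression in yeast as GST fusions, human transcription factors were bound to glutathione beads, DNA-barcoded and mixed with a tag-only sample. The pools were incubated with 200 nmole of a 16-mer random double-stranded DNA library in Tris/NaCl/DTT/glycerol buffer (30 min, room temperature), washed and crosslinked with 0.1% formaldehyde. Proximity ligation with BsaI/T4 ligase ran for 1 h at 37 °C, before PCR amplification and sequencing on an Illumina NextSeq500. Binding signal is a hexamer's read frequency for a factor divided by its frequency for the tag-only sample.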
# ELK1 = molecular target: T2, ELK1 (Homo sapiens, UniProt P19419 1-428)
# T2 sequence: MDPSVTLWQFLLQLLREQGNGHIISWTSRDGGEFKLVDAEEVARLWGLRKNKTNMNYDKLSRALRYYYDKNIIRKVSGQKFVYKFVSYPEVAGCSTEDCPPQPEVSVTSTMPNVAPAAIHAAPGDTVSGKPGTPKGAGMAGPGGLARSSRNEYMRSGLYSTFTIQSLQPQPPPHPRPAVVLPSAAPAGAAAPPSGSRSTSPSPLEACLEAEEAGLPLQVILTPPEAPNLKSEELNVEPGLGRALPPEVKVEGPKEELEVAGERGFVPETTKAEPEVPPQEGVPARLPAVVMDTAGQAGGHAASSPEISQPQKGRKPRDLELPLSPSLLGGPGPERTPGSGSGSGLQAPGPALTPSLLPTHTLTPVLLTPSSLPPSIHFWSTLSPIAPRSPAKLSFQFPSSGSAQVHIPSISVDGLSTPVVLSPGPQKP
# Summary of the method: as §1
# GABPA = molecular target: T3, GABPA (Homo sapiens, UniProt Q06546 1-454)
# T3 sequence: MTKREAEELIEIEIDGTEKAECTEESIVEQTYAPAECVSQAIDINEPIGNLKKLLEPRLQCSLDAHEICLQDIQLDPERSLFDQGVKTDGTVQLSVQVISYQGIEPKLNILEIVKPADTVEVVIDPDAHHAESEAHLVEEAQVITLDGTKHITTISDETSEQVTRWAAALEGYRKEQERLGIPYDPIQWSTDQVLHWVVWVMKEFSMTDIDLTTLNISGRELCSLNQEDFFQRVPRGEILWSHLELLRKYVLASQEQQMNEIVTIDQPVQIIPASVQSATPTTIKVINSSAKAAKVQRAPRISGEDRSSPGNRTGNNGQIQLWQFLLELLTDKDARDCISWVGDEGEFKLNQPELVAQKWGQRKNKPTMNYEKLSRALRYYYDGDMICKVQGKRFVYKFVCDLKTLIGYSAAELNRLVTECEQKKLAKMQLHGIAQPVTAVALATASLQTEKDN
# Summary of the method: as §1
# ERG = molecular target: T4, ERG (Homo sapiens, UniProt P11308 1-479)
# T4 sequence: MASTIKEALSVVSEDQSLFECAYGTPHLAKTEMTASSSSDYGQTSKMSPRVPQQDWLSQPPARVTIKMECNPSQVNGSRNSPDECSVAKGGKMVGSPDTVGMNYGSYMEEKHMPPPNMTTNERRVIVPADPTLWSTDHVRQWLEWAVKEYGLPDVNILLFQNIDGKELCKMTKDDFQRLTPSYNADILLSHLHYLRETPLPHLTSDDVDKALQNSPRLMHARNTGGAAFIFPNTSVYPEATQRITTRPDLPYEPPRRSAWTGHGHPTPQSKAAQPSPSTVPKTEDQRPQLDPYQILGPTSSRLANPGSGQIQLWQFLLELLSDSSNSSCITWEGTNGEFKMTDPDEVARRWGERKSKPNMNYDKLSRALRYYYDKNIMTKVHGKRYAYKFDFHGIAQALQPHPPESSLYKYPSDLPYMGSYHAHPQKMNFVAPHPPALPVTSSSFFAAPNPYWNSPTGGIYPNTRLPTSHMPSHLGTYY
# Summary of the method: as §1
# ELF1 = ELF1 (Homo sapiens, UniProt P32519 1-619)
# ELF1, sequence (P32519 whole entry): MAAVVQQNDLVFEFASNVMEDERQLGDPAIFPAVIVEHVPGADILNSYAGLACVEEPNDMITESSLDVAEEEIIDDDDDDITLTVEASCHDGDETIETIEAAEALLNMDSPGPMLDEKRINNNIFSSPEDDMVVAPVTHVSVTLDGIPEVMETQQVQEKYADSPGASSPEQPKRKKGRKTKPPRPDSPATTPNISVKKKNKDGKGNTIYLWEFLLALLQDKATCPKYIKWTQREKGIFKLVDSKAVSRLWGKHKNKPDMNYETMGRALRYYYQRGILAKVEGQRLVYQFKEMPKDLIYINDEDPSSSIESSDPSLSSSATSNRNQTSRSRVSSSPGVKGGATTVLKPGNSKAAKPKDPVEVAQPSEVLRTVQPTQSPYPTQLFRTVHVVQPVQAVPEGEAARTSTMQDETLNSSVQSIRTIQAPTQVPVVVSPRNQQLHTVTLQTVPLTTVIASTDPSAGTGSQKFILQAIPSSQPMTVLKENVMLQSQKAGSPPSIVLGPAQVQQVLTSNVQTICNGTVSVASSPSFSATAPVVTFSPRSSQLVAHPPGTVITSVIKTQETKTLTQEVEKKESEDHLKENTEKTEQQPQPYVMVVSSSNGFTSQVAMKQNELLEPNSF
# Summary of the method: as §1
# EHF = molecular target: T5, EHF (Homo sapiens, UniProt Q9NZC4 1-300)
# T5 sequence: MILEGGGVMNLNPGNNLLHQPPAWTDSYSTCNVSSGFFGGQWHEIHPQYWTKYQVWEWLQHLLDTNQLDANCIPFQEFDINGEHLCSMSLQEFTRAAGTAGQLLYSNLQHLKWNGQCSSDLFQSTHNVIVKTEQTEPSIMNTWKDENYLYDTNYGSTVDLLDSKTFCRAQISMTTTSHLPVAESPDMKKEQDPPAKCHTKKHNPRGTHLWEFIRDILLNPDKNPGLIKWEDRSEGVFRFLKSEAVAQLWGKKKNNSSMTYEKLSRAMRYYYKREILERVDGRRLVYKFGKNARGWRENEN
# Summary of the method: as §1
# SPI1 = SPI1 (Homo sapiens, UniProt P17947 1-270)
# Summary of the method: as §1
# SPIB = SPIB (Homo sapiens, UniProt Q01892 1-262)
# SPIB, sequence (Q01892 whole entry): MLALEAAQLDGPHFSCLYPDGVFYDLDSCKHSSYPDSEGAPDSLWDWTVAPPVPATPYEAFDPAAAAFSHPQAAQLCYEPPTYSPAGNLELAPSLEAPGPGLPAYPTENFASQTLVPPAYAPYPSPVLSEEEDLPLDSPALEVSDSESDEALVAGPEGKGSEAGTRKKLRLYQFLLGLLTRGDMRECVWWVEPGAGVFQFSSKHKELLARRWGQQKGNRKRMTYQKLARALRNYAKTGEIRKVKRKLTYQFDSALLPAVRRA
# Summary of the method: as §1
# ELK3 = molecular target: T6, ELK3 (Homo sapiens, UniProt P41970 1-407)
# T6 sequence: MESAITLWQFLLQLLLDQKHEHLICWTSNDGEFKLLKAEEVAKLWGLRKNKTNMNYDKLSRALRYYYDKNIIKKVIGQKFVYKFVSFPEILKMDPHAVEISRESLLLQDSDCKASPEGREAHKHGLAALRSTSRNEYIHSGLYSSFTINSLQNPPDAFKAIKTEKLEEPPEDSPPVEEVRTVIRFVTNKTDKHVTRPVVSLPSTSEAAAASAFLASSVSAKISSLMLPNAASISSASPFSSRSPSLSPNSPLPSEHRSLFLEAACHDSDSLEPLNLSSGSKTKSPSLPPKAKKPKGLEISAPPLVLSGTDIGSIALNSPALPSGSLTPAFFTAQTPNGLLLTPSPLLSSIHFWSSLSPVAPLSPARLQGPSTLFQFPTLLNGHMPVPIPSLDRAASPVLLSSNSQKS
# Summary of the method: as §1
Sequence,binding signal (FLI1),binding signal (ELK1),binding signal (GABPA),binding signal (ERG),binding signal (ELF1),binding signal (EHF),binding signal (SPI1),binding signal (SPIB),binding signal (ELK3)
CGACCC,"1.42 fold enrichment (6-mer frequency, TF over GST control)","1.46 fold enrichment (6-mer frequency, TF over GST control)","1.44 fold enrichment (6-mer frequency, TF over GST control)","1.22 fold enrichment (6-mer frequency, TF over GST control)","1.26 fold enrichment (6-mer frequency, TF over GST control)","1.29 fold enrichment (6-mer frequency, TF over GST control)","1.23 fold enrichment (6-mer frequency, TF over GST control)","1.21 fold enrichment (6-mer frequency, TF over GST control)","1.37 fold enrichment (6-mer frequency, TF over GST control)"
GCCTCA,"1.34 fold enrichment (6-mer frequency, TF over GST control)","1.34 fold enrichment (6-mer frequency, TF over GST control)","1.34 fold enrichment (6-mer frequency, TF over GST control)","1.13 fold enrichment (6-mer frequency, TF over GST control)","1.25 fold enrichment (6-mer frequency, TF over GST control)","1.17 fold enrichment (6-mer frequency, TF over GST control)","1.17 fold enrichment (6-mer frequency, TF over GST control)","1.25 fold enrichment (6-mer frequency, TF over GST control)","1.19 fold enrichment (6-mer frequency, TF over GST control)"
TCTGTC,"1.16 fold enrichment (6-mer frequency, TF over GST control)","1.13 fold enrichment (6-mer frequency, TF over GST control)","1.16 fold enrichment (6-mer frequency, TF over GST control)","1.17 fold enrichment (6-mer frequency, TF over GST control)","1.12 fold enrichment (6-mer frequency, TF over GST control)","1.14 fold enrichment (6-mer frequency, TF over GST control)","1.1 fold enrichment (6-mer frequency, TF over GST control)","1.05 fold enrichment (6-mer frequency, TF over GST control)","1.17 fold enrichment (6-mer frequency, TF over GST control)"
TCCCCG,"1.15 fold enrichment (6-mer frequency, TF over GST control)","1.22 fold enrichment (6-mer frequency, TF over GST control)","1.32 fold enrichment (6-mer frequency, TF over GST control)","1.2 fold enrichment (6-mer frequency, TF over GST control)","1.23 fold enrichment (6-mer frequency, TF over GST control)","1.35 fold enrichment (6-mer frequency, TF over GST control)","1.18 fold enrichment (6-mer frequency, TF over GST control)","1.13 fold enrichment (6-mer frequency, TF over GST control)","1.13 fold enrichment (6-mer frequency, TF over GST control)"
GGTTTC,"1.53 fold enrichment (6-mer frequency, TF over GST control)","1.39 fold enrichment (6-mer frequency, TF over GST control)","1.54 fold enrichment (6-mer frequency, TF over GST control)","1.6 fold enrichment (6-mer frequency, TF over GST control)","1.54 fold enrichment (6-mer frequency, TF over GST control)","1.51 fold enrichment (6-mer frequency, TF over GST control)","1.6 fold enrichment (6-mer frequency, TF over GST control)","1.52 fold enrichment (6-mer frequency, TF over GST control)","1.62 fold enrichment (6-mer frequency, TF over GST control)"
TCCTGG,"1.66 fold enrichment (6-mer frequency, TF over GST control)","1.47 fold enrichment (6-mer frequency, TF over GST control)","1.69 fold enrichment (6-mer frequency, TF over GST control)","1.85 fold enrichment (6-mer frequency, TF over GST control)","1.69 fold enrichment (6-mer frequency, TF over GST control)","1.66 fold enrichment (6-mer frequency, TF over GST control)","1.63 fold enrichment (6-mer frequency, TF over GST control)","1.74 fold enrichment (6-mer frequency, TF over GST control)","1.55 fold enrichment (6-mer frequency, TF over GST control)"
TTGCTG,"1.25 fold enrichment (6-mer frequency, TF over GST control)","1.13 fold enrichment (6-mer frequency, TF over GST control)","1.21 fold enrichment (6-mer frequency, TF over GST control)","1.13 fold enrichment (6-mer frequency, TF over GST control)","1.29 fold enrichment (6-mer frequency, TF over GST control)","1.25 fold enrichment (6-mer frequency, TF over GST control)","1.18 fold enrichment (6-mer frequency, TF over GST control)","1.28 fold enrichment (6-mer frequency, TF over GST control)","1.33 fold enrichment (6-mer frequency, TF over GST control)"
CCACAT,"1.2 fold enrichment (6-mer frequency, TF over GST control)","1.3 fold enrichment (6-mer frequency, TF over GST control)","1.12 fold enrichment (6-mer frequency, TF over GST control)","1.15 fold enrichment (6-mer frequency, TF over GST control)","1.25 fold enrichment (6-mer frequency, TF over GST control)","1.21 fold enrichment (6-mer frequency, TF over GST control)","1.07 fold enrichment (6-mer frequency, TF over GST control)","1.16 fold enrichment (6-mer frequency, TF over GST control)","1.14 fold enrichment (6-mer frequency, TF over GST control)"
GACCTC,"1.22 fold enrichment (6-mer frequency, TF over GST control)","1.35 fold enrichment (6-mer frequency, TF over GST control)","1.35 fold enrichment (6-mer frequency, TF over GST control)","1.38 fold enrichment (6-mer frequency, TF over GST control)","1.39 fold enrichment (6-mer frequency, TF over GST control)","1.31 fold enrichment (6-mer frequency, TF over GST control)","1.36 fold enrichment (6-mer frequency, TF over GST control)","1.42 fold enrichment (6-mer frequency, TF over GST control)","1.33 fold enrichment (6-mer frequency, TF over GST control)"
